Jurkat NFkB inh = inhibitors of induced NF-kB luciferase reporter, primary screen, TCR NF-kB activation inhibitor project, cell-based, luminescence, uHTS. Jurkat, PMA/ionomycin-induced NF-kB luciferase reporter. inhibition, % at 4 µM. actives 0.53% (n = 330,000). AID 435003, 2010; in the data active = inhibition above about 50%
Gli-Sufu block = Gli-Sufu pathway antagonists, primary screen, luciferase luminescence, Sufu-KO-LIGHT cells, uHTS; Sufu-KO-LIGHT fibroblasts, Gli luciferase reporter luminescence; inhibition, % at 5 µM; actives 0.74% (n = 340,000); AID 588413, 2011;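 active = inhibition above about 55%, limit read from the data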;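 also: 0% = DMSO-treated cells and 100% = wells with medium but no cells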
Mdm2 MdmX PPI = inhibitors of human Mdm2-MdmX association, primary screen, cell-based, luminescence, split luciferase, SaOS-2, uHTS | SaOS-2 split-luciferase Mdm2/MdmX complementation | AID 485346, 2010 | actives 3% (n = 330,000) | inhibition, % at 8 µM;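 active = inhibition of at least 50% at 8 µM in the primary screen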
Target sequence (O15151 whole entry, looked up): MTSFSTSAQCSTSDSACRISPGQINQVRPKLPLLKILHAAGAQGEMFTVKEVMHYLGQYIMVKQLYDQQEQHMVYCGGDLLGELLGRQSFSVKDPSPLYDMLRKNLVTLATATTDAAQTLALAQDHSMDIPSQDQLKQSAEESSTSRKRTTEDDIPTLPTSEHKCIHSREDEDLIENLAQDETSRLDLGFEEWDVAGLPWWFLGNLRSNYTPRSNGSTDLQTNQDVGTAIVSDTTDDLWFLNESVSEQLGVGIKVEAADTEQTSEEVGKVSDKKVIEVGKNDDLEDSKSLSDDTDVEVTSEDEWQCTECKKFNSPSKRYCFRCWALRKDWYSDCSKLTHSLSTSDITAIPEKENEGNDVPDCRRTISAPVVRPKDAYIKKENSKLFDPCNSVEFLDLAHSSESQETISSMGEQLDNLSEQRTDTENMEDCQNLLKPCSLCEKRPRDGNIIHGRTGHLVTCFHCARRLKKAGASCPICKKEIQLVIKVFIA
Target sequence (Q00987 whole entry, looked up): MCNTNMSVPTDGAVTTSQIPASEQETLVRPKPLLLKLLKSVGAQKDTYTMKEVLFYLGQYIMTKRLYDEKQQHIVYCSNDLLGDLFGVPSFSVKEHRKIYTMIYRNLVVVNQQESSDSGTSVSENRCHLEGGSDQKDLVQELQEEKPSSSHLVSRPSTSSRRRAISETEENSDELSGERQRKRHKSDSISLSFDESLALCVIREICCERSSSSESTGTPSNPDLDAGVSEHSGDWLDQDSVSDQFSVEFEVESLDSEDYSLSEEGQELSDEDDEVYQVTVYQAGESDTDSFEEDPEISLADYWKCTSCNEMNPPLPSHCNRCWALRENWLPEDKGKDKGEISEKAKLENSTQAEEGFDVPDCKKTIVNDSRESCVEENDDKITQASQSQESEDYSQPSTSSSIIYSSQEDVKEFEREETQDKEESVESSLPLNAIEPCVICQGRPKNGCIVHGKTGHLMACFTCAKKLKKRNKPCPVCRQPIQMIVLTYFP
Beta apoptosis = inhibitors of cytokine-induced beta cell apoptosis, primary screen, luminescence; INS-1E cytokine-induced death, ATP luminescence, 48 h; percent of positive-control rescue, neutral wells zero; protection from apoptosis, % (test concentration not listed); actives 0.8% (n = 300,000); AID 435005, 2010;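 active = Every replicate reaches about 75%, or at least half do and their mean reaches it too, limit read from the data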;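 also: 0% = cytokine-treated negative control wells and 100% = positive control rescue; higher means more ATP so stronger rescue from cytokine killing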
CSC inhib = cancer stem cell viability inhibitors, primary screen, luminescence | actives 1.1% (n = 300,000) | AID 2717, 2010 | inhibition, % at 7.5 µM | cancer stem cell-like cells viability; in the data active = inhibition above about 75%; tested in HMLE shEcad cells
697 NFkB inh = inhibitors of PMA/ionomycin-induced NF-kB reporter, 697 cells, primary screen, B-cell NF-kB inhibitor project, cell-based, luminescence, uHTS; 697 B-cell NF-kB luciferase reporter, 16 h; inhibition, % at 4 µM; actives 0.33% (n = 330,000); in the data active = inhibition above about 35%
Gli-Sufu confirm = Gli-SUFU pathway antagonists, confirmation, single concentration, luciferase luminescence, Sufu-KO-LIGHT cells | actives 40% (n = 2,500) | inhibition, % at 5 µM | shares compounds with Gli-Sufu block | Gli luciferase reporter;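 active = mean inhibition at 5 µM reaching about 45%, limit read from the data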;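 also: plate controls were DMSO-treated cells for no effect and wells lacking cells for full effect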
SufuKO cytotox = cytotoxicity in Sufu-KO-LIGHT cells, confirmation, cytotoxicity control for Gli-SUFU antagonist project, cell-based, ATP luminescence, single concentration; shares compounds with Gli-Sufu block; cytotoxicity, % at 5 µM; actives 32% (n = 2,500);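 active = mean cytotoxicity at 5 µM above about 25%, limit read from the data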;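 also: cells exposed to compound overnight for roughly 16 to 18 hours; plate controls were DMSO wells with cells for no effect and medium without cells for full effect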
Wnt3a counter = Wnt3a reporter signal inhibition, confirmation, counter-screen for Gli-SUFU antagonist project, Wnt-LIGHT cells, luminescence, single concentration. inhibition, % at 6.25 µM. shares compounds with Gli-Sufu block. Wnt3a-driven luciferase reporter. actives 20% (n = 2,500);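 active = mean inhibition above about 25%, limit read from the data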
Numbers without * were called inactive; nt = not tested or not shown. Rows were chosen to be rich in hits. Some 4.5% of all compounds tested hit in one or more screens of this group.

SMILES | Jurkat NFkB inh | Gli-Sufu block | Mdm2 MdmX PPI | Beta apoptosis | CSC inhib | 697 NFkB inh | Gli-Sufu confirm | SufuKO cytotox | Wnt3a counter
CNc1ccccc1C(C)(C)c1cc(-c2cccc(Br)c2)no1 | 31.1 | 70.7* | 20.4 | nt | 15.4 | -33.8 | 75.0* | 17.1 | 25.7*
CCOC(=O)CC(=O)CSc1nnc2c(n1)[nH]c1ccccc12 | -20.9 | -7.8 | 7.7 | nt | -12.1 | -81.3 | nt | nt | nt
Cc1nc2cc(Cl)ccc2c(=O)n1Cc1ccncc1 | -9.2 | 3.0 | 18.9 | -0.5 | -16.0 | 16.5 | nt | nt | nt
CC(C)(C)OC(=O)N[C@@H](Cc1ccccc1)c1nnc(SCC(N)=O)o1 | -5.8 | 5.8 | 3.5 | -1.6 | -3.7 | -8.9 | nt | nt | nt
CNS(=O)(=O)c1cccc(C(=O)OCC(=O)c2c(N)n(Cc3ccccc3)c(=O)n(C)c2=O)c1 | nt | 10.4 | nt | nt | nt | nt | nt | nt | nt
NNC(=O)c1cc2ccccc2cc1O | -21.2 | 60.7* | 48.8 | 4.6 | -0.4 | -13.0 | 72.0* | 6.3 | 83.5*
O=C(CCN1C(=O)C2C3CCC(C3)C2C1=O)Nc1ccc(F)cc1 (stereo not given) | -6.6 | -0.2 | 7.5 | nt | nt | 15.7 | nt | nt | nt
CC(=O)Nc1cccc(NC(=O)CCn2cnc3cc(C)c(C)cc32)c1 | 2.1 | 58.1* | -3.9 | -6.8 | -3.4 | 2.2 | 10.6 | 6.4 | -56.6
c1csc(CNc2ncnc3ccc(-c4ccc5c(c4)OCO5)cc23)c1 | -18.0 | -23.0 | 12.4 | 4.7 | 53.2 | -12.5 | nt | nt | nt
CCOC(=O)CNC1CC(=O)N(c2ccc(Br)cc2)C1=O (stereo not given) | -5.5 | 77.0* | 6.7 | -6.7 | 6.3 | -10.6 | 15.0 | 14.0 | -9.0
c1cnc2ccc(C(c3nnnn3C3CCCCC3)N3CCN(C4CCCCC4)CC3)cc2c1 (stereo not given) | -21.3 | 65.4* | 20.9 | 7.1 | -20.3 | -2.8 | 80.2* | 36.0* | -35.9
CCC1=Nc2cc(C(=O)NCc3ccco3)ccc2Sc2ccc(C)cc21 | nt | 57.4* | nt | 15.8 | 42.5 | nt | 62.2* | 59.0* | 7.0
O=C(NCCCN1CCOCC1)c1cc(-c2ccc(Cl)c(Cl)c2)on1 | 2.8 | -5.3 | -7.9 | -2.6 | -2.8 | 6.6 | nt | nt | nt
NS(=O)(=O)c1ccc(CCNc2ccnc3cc(Cl)ccc23)cc1 | 16.7 | 12.2 | 27.7 | nt | 0.3 | -1.6 | nt | nt | nt
CCc1cc(C(=O)NC2CCCN(Cc3ccccc3F)C2)n(C)n1 (stereo not given) | 30.4 | 65.4* | 24.4 | nt | nt | -31.6 | 45.0 | 14.7 | 5.2
CC(C)[C@H]1COCCS(=O)(=O)N1Cc1cccc(Cl)c1 | 12.8 | -5.8 | -11.6 | -2.2 | -4.4 | 8.0 | nt | nt | nt
CCNC(=O)/C(C#N)=C/c1c(N2CCCCCC2)nc2c(C)cccn2c1=O | -12.8 | 12.6 | 22.3 | 4.7 | -6.4 | -6.0 | nt | nt | nt
Cc1cc(C)c(NC(=O)COC(=O)c2cccc3c2C(=O)c2ccccc2C3=O)c(C)c1 | -3.5 | -11.5 | 47.2 | 2.9 | 29.2 | 4.9 | nt | nt | nt
Cc1cc(-c2n[nH]c(=S)n2/N=C/C(Cl)=C/c2ccccc2)n[nH]1 | 0.1 | -3.6 | 20.1 | -16.0 | -0.3 | -49.8 | nt | nt | nt
O=C(/C=C/Nc1ccc(Br)cn1)c1cccc(OC(F)F)c1 | -33.4 | -59.3 | -68.2 | 2.0 | 66.7 | -64.3 | nt | nt | nt
Nc1nonc1C(=O)NCCNCc1cc(Br)ccc1OCc1ccccc1F | 13.3 | 51.0 | 21.0 | 66.4 | 3.7 | -14.2 | 44.2 | 34.2* | 2.2
CCC(C)(C)c1ccc(Oc2ccc(N)cc2)cc1 | nt | 74.3* | nt | nt | nt | nt | 83.0* | 31.4* | 105.4*
